# Measured values as given in PubChem BioAssay (Tox21).
# A number with no mark means an inactive call. Inconclusive results are not listed. Entries that show only a call come without a potency. Calls of active or inactive are those of the source. Unless noted, calls follow the shape of the dose curve; as a rule, active = well fitted curve in the direction sought with a large enough effect in the repeat runs; inconclusive = weak or mixed curves; inactive = no such curve, though single readings can be large; an effect the other way counts as inactive or inconclusive.
# Key:
# [1] = qHTS assay for small molecule agonists of the p53 signaling pathway (AID 651631; calls by dose curve; also: nearly all actives have a fitted effect of over 15% in size)
# In short: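 Quantitative high-throughput format: 4,000 p53RE-bla HCT-116 cells/well, 5 h pre-incubation, 16 h compound exposure at 37 °C, 2 h room-temperature substrate step, fluorescence intensity measured.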
# [2] = qHTS assay for small molecules that induce genotoxicity in human embryonic kidney cells expressing luciferase-tagged ATAD5 (AID 651632); also: nearly all actives have a fitted effect of over 15% in size
# In short: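 Concentration-response screen for ATAD5 upregulation in HEK293T luciferase reporter cells; 16 hr treatment at 37C, then luminescence after 30 min with Amplite at room temperature.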
# [3] = qHTS assay for small molecule agonists of the p53 signaling pathway - cell viability (AID 651633; calls by dose curve;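 also: p53RE-bla HCT reporter cells with a stable beta-lactamase p53 reporter; series mostly up to about 83 µM; nearly all actives have a fitted effect of over 30% in size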)
# In short: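 p53RE-bla cells, seeded at 4,000 per well and rested 5 h at 37 C/5% CO2, received compounds in DMSO for 16 h at 37 C. CellTiter-Glo was then added, and luminescence was read after 30 min at room temperature to gauge cytotoxicity.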
# [4] = qHTS assay for small molecules that induce genotoxicity in human embryonic kidney cells expressing luciferase-tagged ATAD5 - cell viability (AID 651634; calls by dose curve; also: nearly all actives have a fitted effect of over 25% in size)
# In short: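 15.5 hr compound or vehicle exposure of HEK293T cells expressing luciferase-tagged ATAD5 at 37C; live-cell protease activity is read by fluorescence after 30 min of CellTiter-Fluor.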
# [5] = qHTS assay for small molecule disruptors of the mitochondrial membrane potential - cell viability (AID 720634; calls by dose curve;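 also: human HepG2 liver cancer cells; series mostly up to about 83 µM; nearly all actives have a fitted effect of over 20% in size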)
# In short: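 In this qHTS format, HepG2 cells plated overnight were pinned with compound, incubated 1 hr, and assayed for ATP luminescence with CellTiter-Glo after m-MPI dye addition.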
# [6] = qHTS assay for small molecule disruptors of the mitochondrial membrane potential (AID 720635); also: potency is read from the fitted curve at half-maximal effect
# In short: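 HepG2 cells (2,000/well) attached overnight at 37C, then took compound for 1 hr at 37C, 5% CO2. Mito-MPS dye was added for 30 min; fluorescence was read at 490/535 nm (monomers) and 540/590 nm (aggregates).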
# [7] = qHTS assay to test for compound auto fluorescence at 535 nm (green) in HepG2 cells (AID 720675)
# [8] = qHTS assay to test for compound auto fluorescence at 460 nm (blue) in HEK293 cells (AID 720678)
# In short: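 After cell attachment (4-5 hr, 37C), compounds were pinned onto HEK293 monolayers in 10% dialyzed FBS medium. The blue channel (405/460 nm) was read following overnight culture. Equivalency was calculated against triamterene.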
# [9] = qHTS assay to test for compound auto fluorescence at 590 nm (red) in HEK293 cells (AID 720679)
# In short: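 Plates of HEK293 cells (10% dialyzed FBS) are treated with 23 nL compound or DMSO vehicle after a 4-5 hr attachment period, incubated overnight at 37C, and read for red fluorescence at 540/590nm.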
# [10] = qHTS assay to test for compound auto fluorescence at 535 nm (green) in HEK293 cells (AID 720680)
# [11] = qHTS assay to test for compound auto fluorescence at 460 nm (blue) in HEK293 cell free culture (AID 720681)
# In short: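 Test compounds were pinned into cell-free culture medium (DMEM with 10% FBS) and fluorescence was read directly at Ex/Em 405/460 nm. Signals were expressed as fluorescence equivalents of triamterene, with DMSO vehicle as control.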
# [12] = qHTS assay to test for compound auto fluorescence at 535 nm (green) in HEK293 cell free culture (AID 720682)
# In short: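 Measurement is a direct plate read of green fluorescence (485 nm in, 535 nm out) after compound addition to serum-supplemented DMEM lacking cells, with fluorescein used to express intensities.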
# [13] = qHTS assay to test for compound auto fluorescence at 590 nm (red) in HepG2 cell free culture (AID 720684)
# In short: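 Ex 540 / Em 590 nm read of compound in cell-free MEM (10% FBS). Rose Bengal sodium reference.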
# [14] = qHTS assay to test for compound auto fluorescence at 460 nm (blue) in HepG2 cell free culture (AID 720685)
# In short: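 Cell-free plates of MEM plus 10% FBS received 23 nL compound or DMSO vehicle; blue-channel (405/460 nm) intensity scored against triamterene as reference fluorophore.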
# [15] = qHTS assay to test for compound auto fluorescence at 535 nm (green) in HepG2 cell free culture (AID 720686)
# [16] = qHTS assay to test for compound auto fluorescence at 460 nm (blue) in HepG2 cells (AID 720687)
# In short: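 Cells (2,000/well in MEM with 10% FBS) attached overnight at 37 C, then were exposed to compound or DMSO for 1 hr at 37 C, 5% CO2. Fluorescence read at Ex/Em 405/460 nm, expressed as triamterene-equivalent signal.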
# [17] = biological target: Glucocorticoid receptor (Homo sapiens) (UniProt P04150); assay: qHTS assay to identify small molecule agonists of the glucocorticoid receptor (GR) signaling pathway (AID 720691; active = well fitted activation curve with a large enough effect in the signal ratio in the repeat runs, not every such curve was filed as active; the % refers to the signal ratio)
# In short: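 Measures GR pathway activation through a GRE-beta-lactamase reporter stably integrated in HeLa cells, with 18 h compound treatment at 37 C and fluorescence detection using a FRET substrate.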
# [18] = biological target: Glucocorticoid receptor (Homo sapiens) (UniProt P04150); assay: qHTS assay to identify small molecule antagonists of the glucocorticoid receptor (GR) signaling pathway (AID 720692; active = well fitted inhibition curve with a large enough effect in the signal ratio in the repeat runs, not every such curve was filed as active; the % refers to the signal ratio)
# In short: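 Tox21 10K library screened in concentration-response for blockade of dexamethasone (5 nM final)-induced GRE-bla reporter activity in HeLa cells; 18 h treatment, fluorescence read.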
# [19] = qHTS assay to test for compound auto fluorescence at 590 nm (red) in HepG2 cells (AID 720674)
# In short: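 Intrinsic compound fluorescence in the red window (Ex/Em 540/590 nm) is measured in attached HepG2 cells exposed for 1 hr, DMSO vehicle as baseline, benchmarked to Rose Bengal sodium.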
# [20] = qHTS assay to test for compound auto fluorescence at 590 nm (red) in HEK293 cell free culture (AID 720683)
# In short: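 Tox21 10K library compounds were pinned into cell-free DMEM with 10% FBS and fluorescence was read at excitation 540 nm. Activity is expressed as Rose Bengal sodium equivalency.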
# Chain of Glucocorticoid receptor (Homo sapiens) (P04150 whole entry, looked up): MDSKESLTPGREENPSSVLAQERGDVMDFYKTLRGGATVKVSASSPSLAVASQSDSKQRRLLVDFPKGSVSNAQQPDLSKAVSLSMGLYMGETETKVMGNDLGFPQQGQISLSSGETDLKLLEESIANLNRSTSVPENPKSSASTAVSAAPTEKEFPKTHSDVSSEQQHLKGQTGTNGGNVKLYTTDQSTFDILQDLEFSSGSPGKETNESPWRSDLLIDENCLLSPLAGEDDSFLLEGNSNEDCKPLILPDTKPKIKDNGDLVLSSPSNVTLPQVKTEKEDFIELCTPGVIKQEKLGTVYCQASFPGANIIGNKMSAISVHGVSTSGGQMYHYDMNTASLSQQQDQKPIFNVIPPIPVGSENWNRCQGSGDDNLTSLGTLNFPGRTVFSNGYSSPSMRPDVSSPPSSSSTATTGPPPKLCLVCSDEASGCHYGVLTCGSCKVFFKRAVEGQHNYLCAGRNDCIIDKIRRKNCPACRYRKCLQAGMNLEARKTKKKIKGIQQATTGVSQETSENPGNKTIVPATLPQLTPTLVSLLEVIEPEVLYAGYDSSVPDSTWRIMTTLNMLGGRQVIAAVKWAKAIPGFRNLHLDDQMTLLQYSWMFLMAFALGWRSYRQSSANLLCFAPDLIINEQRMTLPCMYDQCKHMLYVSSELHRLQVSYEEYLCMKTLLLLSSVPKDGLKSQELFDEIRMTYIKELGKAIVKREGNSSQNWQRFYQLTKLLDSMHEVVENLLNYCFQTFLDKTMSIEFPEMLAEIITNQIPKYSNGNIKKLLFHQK
SMILES,Potency [1],Potency [2],Potency [3],Potency [4],Potency [5],Potency [6],Potency [7],Potency [8],Potency [9],Potency [10],Potency [11],Potency [12],Potency [13],Potency [14],Potency [15],Potency [16],Potency [17],Potency [18],Potency [19],Potency [20]
Nc1ccc(C(=O)O)c(O)c1,inactive,inactive,inactive,inactive,inactive,inactive,inactive,inactive,inactive,inactive,inactive,inactive,inactive,inactive,inactive,inactive,inactive,inactive,–,–
O=[N+]([O-])c1ccc(F)c(Cl)c1,inactive,inactive,inactive,inactive,inactive,–,inactive,inactive,inactive,inactive,inactive,inactive,inactive,inactive,inactive,inactive,inactive,inactive,inactive,inactive
C[C@H]1NCc2cc(-c3ccc4c(=O)c(C(=O)O)cn(C5CC5)c4c3OC(F)F)ccc21,inactive,inactive,inactive,inactive,inactive,–,inactive,inactive,inactive,inactive,inactive,inactive,inactive,inactive,inactive,–,inactive,inactive,inactive,inactive
CCC(CC)(CC(=O)Nc1cccc(/C=C/c2nc(C3CCC3)cs2)c1)C(=O)O,inactive,inactive,inactive,inactive,inactive,27.8 µM (active),inactive,–,inactive,inactive,inactive,inactive,inactive,inactive,inactive,inactive,–,–,–,inactive
CN(C)Cc1ccccc1O,inactive,inactive,inactive,–,inactive,inactive,inactive,inactive,inactive,inactive,inactive,inactive,inactive,inactive,inactive,inactive,inactive,–,–,inactive
Cc1nc2n(c(=O)c1CCN1CCC(c3noc4cc(F)ccc34)CC1)CCCC2,inactive,inactive,inactive,–,inactive,inactive,inactive,–,inactive,inactive,inactive,inactive,inactive,inactive,inactive,inactive,inactive,inactive,inactive,inactive
CCOC(=O)NNc1ccc(N(CC)CC(C)O)nn1 (stereo not given),inactive,inactive,inactive,inactive,inactive,–,inactive,–,inactive,inactive,inactive,inactive,inactive,inactive,inactive,–,–,–,–,inactive
